# Source: the supplement of paper PMC10849652
# The full data set covers some 7,900 targets. This sample favours those with a hit. About 0.6% of all pairs of compound and target were hits. A number with no mark means an inactive call.
# Legend:
# Experiment in all cases: log2 fold change, soluble protein after heating vs DMSO (PISA); higher = thermal stabilisation; K562 cells, 10 uM, 30 min; active = over 0.2 and 3.5 SD of the protein, either way, in both replicates (recomputed)
# [1] = compound: COC1=CC=C(C=C1)CN2C=CC3=C2C=C(C=C3)C(=O)NO
# Method in brief: (§1)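 Values are thermal stability changes relative to control samples and are taken from duplicates. They are stated as log2 fold changes. Before quantification by TMTpro 16plex LC-MS/MS with equalised channel sums, K562 cells at 2×10^6 cells/mL were treated with 10 μM compound for 30 min, heated in aliquots for 3 min across 48°C-58°C, pooled, extracted in PBS with 0.5% NP-40 at 4°C, and centrifuged at 21,000xg for 90 min to give the soluble supernatant.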
# zotarolimus = compound: CO[C@H]1C[C@@H]2CC[C@@H](C)[C@@](O)(O2)C(=O)C(=O)N2CCCC[C@H]2C(=O)O[C@H]([C@H](C)C[C@@H]2CC[C@H](n3cnnn3)[C@H](OC)C2)CC(=O)[C@H](C)/C=C(\C)[C@@H](O)[C@@H](OC)C(=O)[C@H](C)C[C@H](C)/C=C/C=C/C=C/1C [zotarolimus]
# Method in brief: as §1
# idasanutlin = compound: COc1cc(C(=O)O)ccc1NC(=O)[C@@H]1N[C@@H](CC(C)(C)C)[C@](C#N)(c2ccc(Cl)cc2F)[C@H]1c1cccc(Cl)c1F [idasanutlin]
# Method in brief: as §1
# alisertib = compound: COc1cc(Nc2ncc3c(n2)-c2ccc(Cl)cc2C(c2c(F)cccc2OC)=NC3)ccc1C(=O)O [alisertib]
# Method in brief: as §1
# [2] = compound: COc1cc2nc(-c3cc(F)ccc3O)nc(N[C@@H]3CNC[C@H]3C(C)(C)O)c2cc1OC
# Method in brief: as §1
# [3] = compound: COc1cccc2cc(-c3nc([C@H]4CC[C@H](C(=O)O)CC4)n4ncnc(N)c34)[nH]c12
# Method in brief: as §1
# lapatinib = compound: CS(=O)(=O)CCNCc1ccc(-c2ccc3ncnc(Nc4ccc(OCc5cccc(F)c5)c(Cl)c4)c3c2)o1 [lapatinib]
# Method in brief: as §1
# pictilisib = compound: CS(=O)(=O)N1CCN(Cc2cc3nc(-c4cccc5[nH]ncc45)nc(N4CCOCC4)c3s2)CC1 [pictilisib]
# Method in brief: as §1
# crizotinib = compound: C[C@@H](Oc1cc(-c2cnn(C3CCNCC3)c2)cnc1N)c1c(Cl)ccc(F)c1Cl [crizotinib]
# Method in brief: as §1
# [4] = compound: C[C@@H]1COCCN1C2=NC(=NC(=C2)C3(CC3)S(=O)(=O)C)C4=C5C=CNC5=CC=C4
# Method in brief: as §1
# [5] = compound: C[C@H](C1=CC=C(C=C1)C(=O)NC2=C3C=CNC3=NC=C2)N
# Method in brief: as §1
# duvelisib = compound: C[C@H](Nc1ncnc2nc[nH]c12)c1cc2cccc(Cl)c2c(=O)n1-c1ccccc1 [duvelisib]
# Method in brief: as §1
# gandotinib = compound: Cc1cc(Nc2cc(CN3CCOCC3)c3nc(C)c(Cc4ccc(Cl)cc4F)n3n2)n[nH]1 [gandotinib]
# Method in brief: as §1
# tozasertib = compound: Cc1cc(Nc2cc(N3CCN(C)CC3)nc(Sc3ccc(NC(=O)C4CC4)cc3)n2)n[nH]1 [tozasertib]
# Method in brief: as §1
# [6] = compound: Cc1cc(SCc2sc(-c3ccc(C(F)(F)F)cc3)nc2C)ccc1OCC(=O)O
# Method in brief: as §1
# doramapimod = compound: Cc1ccc(-n2nc(C(C)(C)C)cc2NC(=O)Nc2ccc(OCCN3CCOCC3)c3ccccc23)cc1 [doramapimod]
# Method in brief: as §1
# ispinesib = compound: Cc1ccc(C(=O)N(CCCN)[C@@H](c2nc3cc(Cl)ccc3c(=O)n2Cc2ccccc2)C(C)C)cc1 [ispinesib]
# Method in brief: as §1
# filanesib = compound: CON(C)C(=O)N1N=C(c2cc(F)ccc2F)S[C@@]1(CCCN)c1ccccc1 [filanesib]
# Method in brief: as §1
# gefitinib = compound: COc1cc2ncnc(Nc3ccc(F)c(Cl)c3)c2cc1OCCCN1CCOCC1 [gefitinib]
# Method in brief: as §1
# [7] = compound: CS(=O)(=O)c1ccc(-c2cnc(N)c(C(=O)Nc3ccccc3)n2)cc1
# Method in brief: as §1
# UniProt Q9BQK8, sequence (Q9BQK8 whole entry, looked up): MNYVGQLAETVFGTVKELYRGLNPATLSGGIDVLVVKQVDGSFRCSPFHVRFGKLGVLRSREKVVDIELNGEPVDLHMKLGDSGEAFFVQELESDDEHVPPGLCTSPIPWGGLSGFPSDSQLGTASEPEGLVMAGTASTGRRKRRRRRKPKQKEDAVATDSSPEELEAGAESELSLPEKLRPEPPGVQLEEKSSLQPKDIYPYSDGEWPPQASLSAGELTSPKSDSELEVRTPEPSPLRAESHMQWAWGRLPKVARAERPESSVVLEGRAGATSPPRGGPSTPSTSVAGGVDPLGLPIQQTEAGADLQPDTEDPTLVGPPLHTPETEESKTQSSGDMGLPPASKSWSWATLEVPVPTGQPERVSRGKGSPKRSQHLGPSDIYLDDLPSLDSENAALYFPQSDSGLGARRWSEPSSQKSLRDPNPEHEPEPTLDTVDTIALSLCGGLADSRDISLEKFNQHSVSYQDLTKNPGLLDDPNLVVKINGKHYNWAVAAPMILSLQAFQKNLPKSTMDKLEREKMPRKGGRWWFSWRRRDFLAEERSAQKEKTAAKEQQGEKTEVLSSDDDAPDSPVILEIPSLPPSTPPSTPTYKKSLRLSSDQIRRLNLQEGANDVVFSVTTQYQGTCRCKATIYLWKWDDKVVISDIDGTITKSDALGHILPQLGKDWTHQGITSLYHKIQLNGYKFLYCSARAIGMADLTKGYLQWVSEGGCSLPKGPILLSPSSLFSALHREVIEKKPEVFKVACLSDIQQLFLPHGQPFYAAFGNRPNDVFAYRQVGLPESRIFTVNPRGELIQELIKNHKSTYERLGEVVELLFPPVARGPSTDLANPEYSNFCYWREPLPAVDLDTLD
# UniProt O94889, sequence (O94889 whole entry, looked up): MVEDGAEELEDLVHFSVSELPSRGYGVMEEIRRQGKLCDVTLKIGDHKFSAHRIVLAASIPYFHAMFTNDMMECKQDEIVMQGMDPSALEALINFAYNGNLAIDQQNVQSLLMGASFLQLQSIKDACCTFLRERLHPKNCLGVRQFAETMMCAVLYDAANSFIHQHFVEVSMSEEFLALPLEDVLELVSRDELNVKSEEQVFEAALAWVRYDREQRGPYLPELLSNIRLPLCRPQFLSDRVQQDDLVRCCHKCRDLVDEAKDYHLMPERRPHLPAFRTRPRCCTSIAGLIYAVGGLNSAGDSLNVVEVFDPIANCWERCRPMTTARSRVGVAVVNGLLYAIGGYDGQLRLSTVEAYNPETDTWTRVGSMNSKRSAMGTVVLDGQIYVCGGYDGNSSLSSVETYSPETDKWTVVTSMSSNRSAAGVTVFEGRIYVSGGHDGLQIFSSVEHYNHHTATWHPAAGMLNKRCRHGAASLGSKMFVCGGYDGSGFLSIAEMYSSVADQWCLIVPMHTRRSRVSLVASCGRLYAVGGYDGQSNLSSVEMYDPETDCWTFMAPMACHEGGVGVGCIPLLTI
# UniProt P24592, sequence (P24592 whole entry, looked up): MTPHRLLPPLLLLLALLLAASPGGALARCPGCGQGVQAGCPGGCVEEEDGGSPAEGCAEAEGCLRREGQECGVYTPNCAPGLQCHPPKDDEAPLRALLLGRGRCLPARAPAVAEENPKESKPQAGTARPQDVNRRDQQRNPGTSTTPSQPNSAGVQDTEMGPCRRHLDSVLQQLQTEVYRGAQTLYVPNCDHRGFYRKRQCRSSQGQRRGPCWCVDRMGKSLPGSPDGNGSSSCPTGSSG
# UniProt Q8TDD5, sequence (Q8TDD5 whole entry, looked up): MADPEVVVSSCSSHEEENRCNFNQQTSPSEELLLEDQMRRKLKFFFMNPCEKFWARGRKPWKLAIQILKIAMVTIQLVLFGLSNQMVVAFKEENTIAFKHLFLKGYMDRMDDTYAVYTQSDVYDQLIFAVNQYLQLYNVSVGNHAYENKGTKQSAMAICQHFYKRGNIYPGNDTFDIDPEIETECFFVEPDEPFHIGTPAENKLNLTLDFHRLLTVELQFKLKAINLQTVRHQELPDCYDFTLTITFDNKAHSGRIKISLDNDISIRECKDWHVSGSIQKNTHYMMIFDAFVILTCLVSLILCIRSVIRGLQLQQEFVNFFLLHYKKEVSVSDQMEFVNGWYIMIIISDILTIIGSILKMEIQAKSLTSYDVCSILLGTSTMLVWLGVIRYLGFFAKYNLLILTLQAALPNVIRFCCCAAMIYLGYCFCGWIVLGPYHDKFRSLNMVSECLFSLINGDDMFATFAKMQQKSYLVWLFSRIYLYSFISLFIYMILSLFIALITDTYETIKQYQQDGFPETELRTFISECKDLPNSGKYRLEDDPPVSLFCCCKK
# UniProt Q86VI4, sequence (Q86VI4 whole entry, looked up): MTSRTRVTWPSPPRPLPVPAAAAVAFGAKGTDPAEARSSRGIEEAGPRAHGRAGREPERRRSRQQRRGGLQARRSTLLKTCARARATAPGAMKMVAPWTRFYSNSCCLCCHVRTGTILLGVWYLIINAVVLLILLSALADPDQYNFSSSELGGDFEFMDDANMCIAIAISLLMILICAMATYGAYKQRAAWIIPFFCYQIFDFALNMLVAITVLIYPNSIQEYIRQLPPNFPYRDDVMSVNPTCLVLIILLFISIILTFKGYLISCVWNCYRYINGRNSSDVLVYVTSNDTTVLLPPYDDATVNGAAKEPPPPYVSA
# UniProt Q96G25, sequence (Q96G25 whole entry, looked up): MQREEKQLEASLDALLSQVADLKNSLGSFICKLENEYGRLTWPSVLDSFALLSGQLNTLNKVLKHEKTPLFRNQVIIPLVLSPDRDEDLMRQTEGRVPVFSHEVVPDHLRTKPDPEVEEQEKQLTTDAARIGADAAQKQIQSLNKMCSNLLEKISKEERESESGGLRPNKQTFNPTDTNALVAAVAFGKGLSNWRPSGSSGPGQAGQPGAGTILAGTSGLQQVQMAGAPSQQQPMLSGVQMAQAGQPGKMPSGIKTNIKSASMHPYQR
# UniProt Q8NHS3, sequence (Q8NHS3 whole entry, looked up): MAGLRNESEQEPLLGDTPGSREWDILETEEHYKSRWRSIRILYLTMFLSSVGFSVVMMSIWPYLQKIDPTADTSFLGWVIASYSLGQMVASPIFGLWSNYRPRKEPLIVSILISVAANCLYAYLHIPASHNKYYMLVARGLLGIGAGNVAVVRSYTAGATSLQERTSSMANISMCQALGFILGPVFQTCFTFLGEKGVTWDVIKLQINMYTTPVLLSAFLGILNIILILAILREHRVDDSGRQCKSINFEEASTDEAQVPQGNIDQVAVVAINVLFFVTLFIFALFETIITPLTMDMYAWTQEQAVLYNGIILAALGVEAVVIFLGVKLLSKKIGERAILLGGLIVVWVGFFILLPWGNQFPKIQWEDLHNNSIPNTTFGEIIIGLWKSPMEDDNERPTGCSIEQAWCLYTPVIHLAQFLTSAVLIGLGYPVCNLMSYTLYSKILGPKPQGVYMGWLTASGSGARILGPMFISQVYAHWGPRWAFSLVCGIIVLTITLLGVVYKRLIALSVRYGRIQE
# UniProt Q13163, sequence (Q13163 whole entry, looked up): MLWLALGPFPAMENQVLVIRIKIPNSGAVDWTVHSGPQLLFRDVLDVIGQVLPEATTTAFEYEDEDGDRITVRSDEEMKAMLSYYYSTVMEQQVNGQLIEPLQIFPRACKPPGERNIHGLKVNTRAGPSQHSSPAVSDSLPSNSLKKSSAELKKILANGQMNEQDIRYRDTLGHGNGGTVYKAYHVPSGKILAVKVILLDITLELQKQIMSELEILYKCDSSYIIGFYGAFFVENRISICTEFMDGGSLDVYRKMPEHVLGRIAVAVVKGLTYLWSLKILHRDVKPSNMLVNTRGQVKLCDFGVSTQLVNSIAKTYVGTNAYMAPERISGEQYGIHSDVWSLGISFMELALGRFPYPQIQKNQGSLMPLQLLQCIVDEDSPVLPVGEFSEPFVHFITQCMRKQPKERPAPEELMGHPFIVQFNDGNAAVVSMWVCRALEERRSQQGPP
# UniProt Q9NUN5, sequence (Q9NUN5 whole entry, looked up): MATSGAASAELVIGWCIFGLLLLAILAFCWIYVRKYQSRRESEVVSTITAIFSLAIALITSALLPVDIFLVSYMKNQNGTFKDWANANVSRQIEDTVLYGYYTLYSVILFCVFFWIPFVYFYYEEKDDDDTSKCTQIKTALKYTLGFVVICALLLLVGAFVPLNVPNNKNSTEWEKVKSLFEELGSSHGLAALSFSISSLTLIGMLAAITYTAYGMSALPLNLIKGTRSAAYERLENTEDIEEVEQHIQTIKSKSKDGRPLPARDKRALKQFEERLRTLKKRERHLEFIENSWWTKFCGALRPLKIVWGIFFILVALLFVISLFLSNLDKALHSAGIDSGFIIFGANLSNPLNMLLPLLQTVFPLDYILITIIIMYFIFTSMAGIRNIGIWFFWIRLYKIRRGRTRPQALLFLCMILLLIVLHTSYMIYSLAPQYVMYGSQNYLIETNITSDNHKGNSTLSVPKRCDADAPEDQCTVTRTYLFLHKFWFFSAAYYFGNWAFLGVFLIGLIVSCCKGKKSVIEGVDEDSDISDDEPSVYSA
# UniProt P55082, sequence (P55082 whole entry, looked up): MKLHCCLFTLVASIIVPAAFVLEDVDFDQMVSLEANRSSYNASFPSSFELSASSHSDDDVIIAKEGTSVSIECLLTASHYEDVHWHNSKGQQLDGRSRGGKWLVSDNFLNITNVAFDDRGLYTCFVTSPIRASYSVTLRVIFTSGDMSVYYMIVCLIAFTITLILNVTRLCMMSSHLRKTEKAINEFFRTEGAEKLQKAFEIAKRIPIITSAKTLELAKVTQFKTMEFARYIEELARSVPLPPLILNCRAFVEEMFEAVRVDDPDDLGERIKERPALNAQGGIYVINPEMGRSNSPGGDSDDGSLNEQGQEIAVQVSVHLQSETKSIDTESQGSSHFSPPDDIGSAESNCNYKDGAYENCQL
Target,log2 fold change [1],log2 fold change (zotarolimus),log2 fold change (idasanutlin),log2 fold change (alisertib),log2 fold change [2],log2 fold change [3],log2 fold change (lapatinib),log2 fold change (pictilisib),log2 fold change (crizotinib),log2 fold change [4],log2 fold change [5],log2 fold change (duvelisib),log2 fold change (gandotinib),log2 fold change (tozasertib),log2 fold change [6],log2 fold change (doramapimod),log2 fold change (ispinesib),log2 fold change (filanesib),log2 fold change (gefitinib),log2 fold change [7]
MFSD8 (UniProt Q8NHS3),-0.236,-0.062,-0.019,0.059,-0.07,0.054,0.025,0.079,-0.013,0.04,-0.023,-0.108,-0.018,0.055,-0.015,0.131,-0.208,,,
MED8 isoform 2 (UniProt Q96G25),-0.11,-0.004,0.095,-0.088,-0.154,-0.041,0.058,,0.037,-0.049,-0.077,0.029,,,-0.079,-0.031,0.012,0.033,-0.034,0.021
LENG8 (UniProt Q96PV6),0.205,-0.061,-0.151,-0.149,,-0.016,,-0.002,-0.342,0.112,0.107,-0.005,-0.094,-0.016,0.055,0.039,0.241,0,-0.056,0.022
MAML1 (UniProt Q92585),-0.065,-0.065,,,,,,,0.074,0.053,-0.056,,,,,-0.038,-0.006,0.152,,-0.022
KMT2C isoform 3 (UniProt Q8NEZ4),,-0.028,0.012,-0.028,,-0.027,,0.229,,0.021,0.022,0.134,-0.106,0.063,-0.048,,-0.235,0.029,0.058,0.013
MCOLN3 (UniProt Q8TDD5),,,,0.058,0.068,-0.035,-0.02,0.044,,,,,0.022,-0.112,,,-0.255,,-0.04,
LOX (UniProt P28300),,,,-0.111,,0.146,,,,,,,,,,,,,-0.391,
LAPTM4B (UniProt Q86VI4),,,,-0.027,,0.007,,0.017,,,,,0,,,,,0.186,,0.012
LMBRD1 (UniProt Q9NUN5),,0.049,0.102,-0.022,-0.062,0.059,-0.026,-0.03,,0.111,-0.14,-0.037,-0.137,-0.083,-0.031,,-0.61 (active),-0.39 (active),0,-0.003
MAP4K4 isoform 6 (UniProt O95819),,-0.162,,,,-0.179,,,,,-0.305,-0.152,,-0.132,-0.025,,,-0.018,-0.028,-0.019
IKZF1 isoform 2 (UniProt Q13422),,0.1,,0.079,,-0.031,,,,,0.059,,,0.055,,,-0.034,-0.075,-0.044,0.081
KLHL18 (UniProt O94889),,0.022,-0.048,-0.068,-0.048,0.038,0.071,0.09,,0.078,-0.084,0.049,-0.561 (active),-0.108,0.02,,0.028,0,0.057,0.092
LPIN3 isoform 2 (UniProt Q9BQK8),,0.011,-0.075,0.022,0.111,-0.01,0.022,0.147,,0.125,0.011,0.002,-0.059,-0.065,0.015,,-0.037,0.006,-0.029,0.016
LSR isoform 3 (UniProt Q86X29),,0.115,,-0.011,0.041,0.033,0.073,,,,-0.138,0.179,,-0.324,-0.118,,,0.188,,0.052
IGFBP6 (UniProt P24592),,-1.03 (active),0.776 (active),,,,,,,,-0.035,0.063,,,0.14,,-0.712 (active),,,
MAP2K5 (UniProt Q13163),0.206,0.003,-0.117,,,,,,-0.012,,0.072,-0.049,,,-0.171,0.053,0.123,,,
MFAP3 (UniProt P55082),,,0.192,,,,,,,0.045,,0.083,,0.009,0.003,,,-0.092,,-0.012
KIF1B isoform 3 (UniProt O60333),,,,0.251,,-0.037,,,,,,,,,,,,,,
